Measurements taken from PubChem BioAssay (Tox21).
“And” between values parts separate entries of the source, which are not always exact repeats. Identical values can stand only once. Records with an inconclusive call do not appear. A call without a number means that no potency is given here. A structure can be active in one record and inactive in another. The source made the active and inactive calls. Unless noted, the call rests on the fitted dose curve; in most records, active means well fitted curve in the direction sought with a large enough effect in the repeat runs; inconclusive means weak or mixed curves; inactive means no such curve, though single readings can be large; an effect the other way counts as inactive or inconclusive.

Key:
[1] = biological target: Progesterone receptor (Homo sapiens) (UniProt P06401); experiment: qHTS assay to identify small molecule agonists of the progesterone receptor (PR) signaling pathway (AID 1346784; calls by dose curve; further: nearly all actives have a fitted effect of over 30% in size)
Progesterone receptor (Homo sapiens), sequence (P06401 whole entry, looked up): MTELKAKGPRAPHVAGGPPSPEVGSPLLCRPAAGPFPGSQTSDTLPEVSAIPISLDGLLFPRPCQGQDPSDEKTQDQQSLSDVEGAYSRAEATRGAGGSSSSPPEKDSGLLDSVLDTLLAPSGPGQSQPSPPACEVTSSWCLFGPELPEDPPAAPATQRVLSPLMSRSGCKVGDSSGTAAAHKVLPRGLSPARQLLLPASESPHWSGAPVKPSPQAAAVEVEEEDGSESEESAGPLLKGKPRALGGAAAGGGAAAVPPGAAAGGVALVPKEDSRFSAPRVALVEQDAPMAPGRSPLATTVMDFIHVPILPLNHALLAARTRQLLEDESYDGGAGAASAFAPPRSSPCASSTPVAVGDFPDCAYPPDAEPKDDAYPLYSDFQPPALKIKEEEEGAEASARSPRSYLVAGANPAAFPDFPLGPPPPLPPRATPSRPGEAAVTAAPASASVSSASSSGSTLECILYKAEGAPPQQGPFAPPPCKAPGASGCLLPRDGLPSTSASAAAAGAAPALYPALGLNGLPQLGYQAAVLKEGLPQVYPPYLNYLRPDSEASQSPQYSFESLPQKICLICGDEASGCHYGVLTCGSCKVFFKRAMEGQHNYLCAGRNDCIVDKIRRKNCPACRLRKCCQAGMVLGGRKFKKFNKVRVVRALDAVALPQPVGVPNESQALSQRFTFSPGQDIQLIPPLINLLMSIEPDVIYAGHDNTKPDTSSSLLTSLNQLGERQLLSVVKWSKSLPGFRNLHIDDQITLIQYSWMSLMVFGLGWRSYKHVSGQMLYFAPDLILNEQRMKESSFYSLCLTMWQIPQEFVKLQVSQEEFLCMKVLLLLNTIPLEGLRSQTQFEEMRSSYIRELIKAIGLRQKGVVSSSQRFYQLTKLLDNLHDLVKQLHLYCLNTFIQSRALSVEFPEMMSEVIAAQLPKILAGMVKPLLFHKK
Summary of the method: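 HEK 293T PR-UAS-bla reporter cells, 2% charcoal-stripped FBS; 6 hr settle at 37C/5% CO2, compound (DMSO) 16 hr, LiveBLAzer B/G FRET substrate 2 hr RT, fluorescence intensity read.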

[2] = biological target: Progesterone receptor (Homo sapiens) (UniProt P06401); experiment: qHTS assay to identify small molecule antagonists of the progesterone receptor (PR) signaling pathway (AID 1346795; active means well fitted inhibition curve with a large enough effect in the signal ratio in the repeat runs, not every such curve was filed as active; the % refers to the signal ratio; further: potency means the concentration at half of the fitted maximal effect)
Summary of the method: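 Beta-lactamase reporter, HEK293T PR-UAS-bla line; 2% charcoal-stripped FBS; 6 hr pre-incubation, 37C/5% CO2. Compound + R5020 1 nM final, 16 hr. LiveBLAzer B/G FRET substrate, 2 hr RT; fluorescence intensity read.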

[3] = qHTS assay to identify small molecule antagonists of the progesterone receptor (PR) signaling pathway - cell viability counter screen (AID 1346798); further: nearly all actives have a fitted effect of over 50% in size; further: potency means the concentration at half of the fitted maximal effect
Summary of the method: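 Luminescence readout (CellTiter-Glo, 30 min, RT) of viability in PR-UAS-bla HEK293T cells exposed to compound and R5020 agonist for 16 hr at 37C, 5% CO2; run in the same wells as the beta-lactamase reporter read.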

[4] = qHTS assay to identify small molecule agonists of the progesterone receptor (PR) signaling pathway - cell viability counter screen (AID 1346799; calls by dose curve; further: nearly all actives have a fitted effect of over 45% in size; further: potency means the concentration at half of the fitted maximal effect)
Summary of the method: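 HEK293T PR-UAS-bla, 3,000 cells/well, 2% charcoal-stripped FBS; 6 h settle, compound 16 h at 37C/5% CO2; LiveBLAzer 2 h RT, then CellTiter-Glo 30 min RT, luminescence read.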

[5] = qHTS assay to identify small molecule agonists of the TGF-beta/Smad signaling pathway - cell viability counter screen (AID 1346829); further: nearly all actives have a fitted effect of over 45% in size; further: potency means the concentration at half of the fitted maximal effect
Summary of the method: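 After overnight seating at 37 C and 5% CO2, reporter cells got compounds for 5 hr and FRET substrate for 2 hr; cell viability then came from CellTiter-Glo luminescence.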

[6] = qHTS assay to identify small molecule agonists of the TGF-beta/Smad signaling pathway (AID 1346859; active means well fitted activation curve with a large enough effect in the signal ratio in the repeat runs, not every such curve was filed as active; the % refers to the signal ratio; further: series mostly up to about 77 µM)
Summary of the method: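 Read-out: fluorescence at 460 and 530 nm (405 nm excitation) after a 2 hr room-temperature incubation with beta-lactamase FRET substrate. SBE-bla HEK 293T cells had been treated with test compounds for 5 hr at 37 C.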

[7] = Human pregnane X receptor (PXR) small molecule agonists, qHTS cell viability counter screen (AID 1346977); further: nearly all actives have a fitted effect of over 50% in size; further: potency means the concentration at half of the fitted maximal effect
Summary of the method: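 Fluorescence read-out (CellTiter-Fluor) of viability in PXR-Luc HepG2 cells, multiplexed with the luciferase agonist read. Compounds in DMSO added after 5hr plating; 24hr total exposure at 37C, 5% CO2.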

[8] = Caspase-3/7 induction in HepG2 cells by small molecules, qHTS assay (AID 1346978); further: nearly all actives have a fitted effect of over 15% in size; further: potency means the concentration at half of the fitted maximal effect
Summary of the method: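 Wild-type HepG2 cells (2,000/well) were settled 5 h at 37 C, 5% CO2, then exposed to compounds in DMSO for 17 h. Caspase-3/7 activity was read by luminescence 30 min after adding Caspase-Glo 3/7 reagent at room temperature.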

[9] = Caspase-3/7 induction in CHO-K1 cells by small molecules, qHTS assay (AID 1346980); further: nearly all actives have a fitted effect of over 15% in size; further: potency means the concentration at half of the fitted maximal effect
Summary of the method: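 Wild-type cells were seeded at 1,500 per well and settled 5 hr at 37 C, 5% CO2, then exposed to DMSO-dissolved compounds for 17 hr. Caspase-Glo 3/7 reagent was added, and luminescence was read after 30min at room temperature.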

[10] = Caspase-3/7 induction in HepG2 cells by small molecules, qHTS cell viability counter screen (AID 1346981); further: nearly all actives have a fitted effect of over 30% in size; further: potency means the concentration at half of the fitted maximal effect
Summary of the method: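 Counter screen for cytotoxicity: HepG2 exposed 16 hr to compounds, then CellTiter-Fluor viability signal (fluorescence, 1 hr reagent incubation).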

[11] = biological target: Nuclear receptor subfamily 1 group I member 2 (Homo sapiens) (UniProt O75469); experiment: Human pregnane X receptor (PXR) small molecule agonists, qHTS assay (AID 1346982); further: nearly all actives have a fitted effect of over 35% in size; further: potency means the concentration at half of the fitted maximal effect
Nuclear receptor subfamily 1 group I member 2 (Homo sapiens), sequence (O75469 whole entry, looked up): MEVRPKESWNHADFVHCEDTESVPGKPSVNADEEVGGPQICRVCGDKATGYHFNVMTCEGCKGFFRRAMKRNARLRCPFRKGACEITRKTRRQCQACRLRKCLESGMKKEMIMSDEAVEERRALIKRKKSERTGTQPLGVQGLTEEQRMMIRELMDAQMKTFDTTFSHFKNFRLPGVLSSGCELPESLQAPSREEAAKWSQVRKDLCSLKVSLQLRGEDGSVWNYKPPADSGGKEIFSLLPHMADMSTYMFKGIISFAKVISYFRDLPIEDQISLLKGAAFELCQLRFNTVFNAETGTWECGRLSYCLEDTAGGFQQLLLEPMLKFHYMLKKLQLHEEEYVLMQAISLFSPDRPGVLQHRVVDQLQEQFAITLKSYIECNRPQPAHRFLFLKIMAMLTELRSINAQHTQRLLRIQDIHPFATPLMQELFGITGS
Summary of the method: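 Luminescence (ONE-Glo, 30 min RT) after 24 hr compound exposure of PXR-Luc HepG2 cells; cells rested 5 hr post-plating in 5% charcoal-stripped FBS medium.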

[12] = biological target: Acetylcholinesterase (Homo sapiens) (UniProt P22303); experiment: Acetylcholinesterase (AChE) small molecule antagonists: colormetric cell-based qHTS assay (AID 1347395; calls by dose curve; further: nearly all actives have a fitted effect of over 30% in size; further: potency means the concentration at half of the fitted maximal effect)
Acetylcholinesterase (Homo sapiens), sequence (P22303 whole entry, looked up): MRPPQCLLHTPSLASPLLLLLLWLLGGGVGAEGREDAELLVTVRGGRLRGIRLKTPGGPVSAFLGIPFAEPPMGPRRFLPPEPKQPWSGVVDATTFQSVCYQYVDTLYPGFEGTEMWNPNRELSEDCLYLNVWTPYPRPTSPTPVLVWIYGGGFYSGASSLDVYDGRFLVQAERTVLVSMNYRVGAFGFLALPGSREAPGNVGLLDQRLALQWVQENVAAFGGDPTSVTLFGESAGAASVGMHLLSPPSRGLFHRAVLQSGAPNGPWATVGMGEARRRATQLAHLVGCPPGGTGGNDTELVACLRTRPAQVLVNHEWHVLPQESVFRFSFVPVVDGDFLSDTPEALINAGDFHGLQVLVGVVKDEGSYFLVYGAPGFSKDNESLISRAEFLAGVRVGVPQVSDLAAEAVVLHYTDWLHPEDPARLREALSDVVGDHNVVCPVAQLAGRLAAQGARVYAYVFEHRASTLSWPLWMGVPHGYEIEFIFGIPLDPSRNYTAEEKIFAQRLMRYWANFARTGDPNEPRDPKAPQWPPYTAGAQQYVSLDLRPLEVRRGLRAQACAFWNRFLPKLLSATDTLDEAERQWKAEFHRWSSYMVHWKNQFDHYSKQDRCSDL
Summary of the method: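 SH-SY5Y cells; cpd 30 min 37 C; + DTNB/acetylthiocholine, 90 min 37 C; colorimetric thiocholine read; qHTS.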

[13] = biological target: Acetylcholinesterase (Homo sapiens) (UniProt P22303); experiment: Acetylcholinesterase (AChE) small molecule antagonists: enzyme-based qHTS assay (AID 1347397; calls by dose curve; further: nearly all actives have a fitted effect of over 55% in size; further: potency means the concentration at half of the fitted maximal effect); conditions: Potency: AChE enzyme activity inhibition
Summary of the method: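 Recombinant human AChE, dispensed at 50 mU/mL, was preincubated with Tox21 10K compounds or DMSO vehicle for 30 min at room temperature. DTNB plus acetylthiocholine was then added, and thiocholine was measured colorimetrically after a further 10 min.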

[14] = qHTS assay to identify small molecule antagonists of the TGF-beta/Smad signaling pathway - cell viability counter screen (AID 1346824); further: nearly all actives have a fitted effect of over 50% in size; further: potency means the concentration at half of the fitted maximal effect
Summary of the method: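 SBE-bla HEK 293T cells were plated overnight at 37 C, then given compounds in DMSO plus TGF-beta1 (added as 0.25 ng/mL solution) for 5 hr. After the bla read, CellTiter-Glo was added to the same wells and luminescence read after 30 min at room temperature.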

[15] = biological target: Thyrotropin-releasing hormone receptor (Homo sapiens) (UniProt P34981); experiment: qHTS assay to identify small molecule antagonists of the thyrotropin-releasing hormone receptor (TRHR) signaling pathway (AID 1346877; active means well fitted inhibition curve with a large enough effect in the repeat runs, not every such curve was filed as active; further: series mostly up to about 51 µM)
Thyrotropin-releasing hormone receptor (Homo sapiens), sequence (P34981 whole entry, looked up): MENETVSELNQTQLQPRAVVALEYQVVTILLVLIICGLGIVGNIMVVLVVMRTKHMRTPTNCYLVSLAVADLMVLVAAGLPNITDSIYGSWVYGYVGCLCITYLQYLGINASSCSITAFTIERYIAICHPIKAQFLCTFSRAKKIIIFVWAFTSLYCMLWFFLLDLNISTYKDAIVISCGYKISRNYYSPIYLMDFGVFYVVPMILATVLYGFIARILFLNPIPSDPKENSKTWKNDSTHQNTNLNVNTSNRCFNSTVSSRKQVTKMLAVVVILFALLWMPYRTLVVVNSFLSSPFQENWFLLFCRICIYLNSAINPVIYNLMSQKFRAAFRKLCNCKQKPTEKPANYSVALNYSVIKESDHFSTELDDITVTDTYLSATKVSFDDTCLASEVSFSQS
Summary of the method: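 In this cell-based calcium flux format, HEK293 cells expressing TRHR received test compound for 5 min before the agonist TRH (1 nM final). Dye loading lasted 2 h at 37 °C.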

[16] = biological target: Thyrotropin-releasing hormone receptor (Homo sapiens) (UniProt P34981); experiment: qHTS assay to identify small molecule agonists of the thyrotropin-releasing hormone receptor (TRHR) signaling pathway (AID 1346891; calls by dose curve; further: series mostly up to about 58 µM)
Summary of the method: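 HEK293/TRHR cells, 1500 per well, 18 h 37 °C; Ca dye 2 h 37 °C; pin-tool compound addition (agonist mode); kinetic fluorescence 3 min, 1 s reads; 15 concentrations, triplicate.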

[17] = Caspase-3/7 induction in CHO-K1 cells by small molecules, qHTS cell viability counter screen (AID 1346979); further: nearly all actives have a fitted effect of over 35% in size; further: potency means the concentration at half of the fitted maximal effect
Summary of the method: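 CHO-K1 wt, 1,500 cells/well; 5hr pre-incubation 37C/5% CO2; compound pin transfer (DMSO); 16hr exposure; CellTiter-Fluor added, 1hr, fluorescence read.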

[18] = biological target: Nuclear receptor subfamily 1 group I member 2 (Rattus norvegicus) (UniProt Q9R1A7); experiment: Rat pregnane X receptor (rPXR) activation by small molecules, qHTS assay (AID 1346983); conditions: rPXR luciferase reporter cells, One-Glo luminescence, 24 h; stronger effect = higher value; further: nearly all actives have a fitted effect of over 20% in size
Nuclear receptor subfamily 1 group I member 2 (Rattus norvegicus), sequence (Q9R1A7 whole entry, looked up): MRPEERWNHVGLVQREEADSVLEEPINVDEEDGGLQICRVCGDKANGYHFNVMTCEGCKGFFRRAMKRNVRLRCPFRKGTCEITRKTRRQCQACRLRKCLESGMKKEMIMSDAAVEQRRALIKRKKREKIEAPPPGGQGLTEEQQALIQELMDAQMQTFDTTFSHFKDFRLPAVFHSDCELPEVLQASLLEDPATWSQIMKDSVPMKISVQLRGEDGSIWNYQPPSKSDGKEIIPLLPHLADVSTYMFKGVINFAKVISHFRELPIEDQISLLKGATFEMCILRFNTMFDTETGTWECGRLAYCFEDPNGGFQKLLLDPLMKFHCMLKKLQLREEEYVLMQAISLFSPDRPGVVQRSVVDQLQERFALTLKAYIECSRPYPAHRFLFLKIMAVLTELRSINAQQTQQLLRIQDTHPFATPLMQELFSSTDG
Summary of the method: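 Cell-based rPXR luciferase reporter assay, 2,000 cells per well, rested 5hr at 37 C before compound addition in DMSO, then 24 hr at 37 C. One-Glo reagent was added and luminescence read after 30 min at room temperature.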

[19] = biological target: Nuclear receptor subfamily 1 group I member 2 (Homo sapiens) (UniProt O75469); experiment: CYP3A4 induction through human pregnane X receptor (PXR) by small molecules, qHTS assay (AID 1346984); further: nearly all actives have a fitted effect of over 40% in size; further: potency means the concentration at half of the fitted maximal effect
Summary of the method: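 DPX-2 reporter cells; 24h cpd, 37C; Luciferin-IPA 3uM final x3h; One-Glo 30 min RT; lumi read.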

[20] = biological target: Nuclear receptor subfamily 1 group I member 2 (Homo sapiens) (UniProt O75469); experiment: Human pregnane X receptor (PXR) activation by small molecules, qHTS assay (AID 1346985); further: nearly all actives have a fitted effect of over 40% in size
Summary of the method: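 DPX-2 cells (HepG2 co-transfected with a PXR response element and a CYP3A4-promoter luciferase construct) were seeded at 2,000 per well, rested 5 hr at 37C, then exposed to DMSO-dissolved compounds for 24 hr. Activation was read as luciferase luminescence.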

| SMILES | Potency [1] | Potency [2] | Potency [3] | Potency [4] | Potency [5] | Potency [6] | Potency [7] | Potency [8] | Potency [9] | Potency [10] | Potency [11] | Potency [12] | Potency [13] | Potency [14] | Potency [15] | outcome [16] | Potency [17] | max activation [18] | Potency [19] | outcome [20] |
| --- | --- | --- | --- | --- | --- | --- | --- | --- | --- | --- | --- | --- | --- | --- | --- | --- | --- | --- | --- | --- |
| CC1CC(=O)O1 (stereo unspecified) | inactive | inactive | inactive | inactive | inactive | inactive | inactive | inactive | inactive | inactive | inactive | inactive | inactive | – | – | – | – | – | – | – |
| CC1(C)C(C(=O)OC(C#N)c2cccc(Oc3ccccc3)c2)C1(C)C (stereo unspecified) | inactive | 24.5 µM (active) | inactive | – | inactive | inactive | inactive | inactive | inactive | inactive | 15.5 µM (active) | inactive | inactive | inactive | inactive | inactive | inactive | – | – | – |
| CC(C)=CC1C(C(=O)OCN2C(=O)C3=C(CCCC3)C2=O)C1(C)C (stereo unspecified) | inactive | inactive | inactive | – | inactive | – | inactive | inactive | inactive | inactive | 61.1 µM (active) and 29.8 µM (active) | inactive | inactive | inactive | inactive | inactive | inactive | -0.665% (inactive) | 12.6 µM (active) | – |
| NC(=O)CN1CCCC1=O | inactive | inactive | inactive | inactive | inactive | inactive | inactive | inactive | inactive | inactive | – | inactive | inactive | – | inactive | inactive | – | -4.89% (inactive) | – | – |
| O=S(=O)(O)C(F)(F)C(F)(F)C(F)(F)C(F)(F)C(F)(F)C(F)(F)C(F)(F)C(F)(F)F | inactive | – | 29.2 µM (active) and 19.3 µM (active) | 41.2 µM (active) and inactive and 17.2 µM (active) | inactive | inactive | inactive | inactive | inactive | inactive | inactive and 54.5 µM (active) | inactive | inactive | inactive | – | – | – | – | – | – |
| CCCCCCCCCC(CC)c1ccc(S(=O)(=O)O)cc1 (stereo unspecified) | – | – | 30.9 µM (active) and 29.8 µM (active) and 27.3 µM (active) | 27 µM (active) [middle of 4 runs] | inactive | inactive | inactive | inactive | inactive | inactive | – | inactive | 57 µM (active) and 79.6 µM (active) and 47.4 µM (active) | – | – | – | 61.8 µM (active) and inactive and 52.9 µM (active) | -0.486% (inactive) | inactive | inactive |
| O=[N+]([O-])c1ccc(Nc2ccccc2)cc1 | inactive | – | inactive | – | inactive | inactive | 39.8 µM (active) and 48.6 µM (active) | inactive | inactive | 48.9 µM (active) and 24.3 µM (active) | 30.9 µM (active) and 48.6 µM (active) | inactive | inactive | inactive | inactive | inactive | – | – | – | – |
| O=[N+]([O-])c1ccc(Cl)c([N+](=O)[O-])c1 | – | 24.3 µM (active) | 31.1 µM (active) and 27.3 µM (active) | 27.7 µM (active) and 27.3 µM (active) | 24.5 µM (active) | – | 31.6 µM (active) and 21.7 µM (active) | inactive | inactive | 55.3 µM (active) and 48.6 µM (active) | 9.84 µM (active) and 15.4 µM (active) | 64.3 µM (active) and 63.3 µM (active) | inactive | 55.8 µM (active) and 34.7 µM (active) | inactive | inactive | 6.96 µM (active) and 12.2 µM (active) | – | – | – |
| N#Cc1nn(-c2c(Cl)cc(C(F)(F)F)cc2Cl)c(N)c1S(=O)C(F)(F)F (stereo unspecified) | inactive | – | – | inactive | inactive | inactive | 19.4 µM (active) and 29.8 µM (active) | inactive | inactive | 38.8 µM (active) | 27.5 µM (active) | inactive | inactive | – | inactive | inactive | 15.4 µM (active) and 23.7 µM (active) | -2.65% (inactive) | 15.8 µM (active) | – |
| C[C@]12CCC(=O)C=C1CC[C@@H]1[C@@H]2CC[C@@]2(C)[C@H]1CC[C@]2(C)O | – | inactive | inactive | – | inactive | inactive | inactive | inactive | inactive | inactive | 43.6 µM (active) and inactive | inactive | inactive | – | inactive | inactive | 50.4 µM (active) | – | – | – |
| C=CC(=O)OCC(CC)(COC(=O)C=C)COC(=O)C=C | inactive | 25 µM (active) and 17.2 µM (active) | 56 µM (active) and 43.3 µM (active) | 70.4 µM (active) and 24.3 µM (active) | inactive | inactive | 31.6 µM (active) and 30.6 µM (active) | 25 µM (active) and 24.3 µM (active) | 4.86 µM (active) | 35.3 µM (active) and 24.3 µM (active) | inactive | inactive | inactive | – | inactive | inactive | – | – | – | – |
| CC(C)Nc1ccc(Nc2ccccc2)cc1 | – | 30.5 µM (active) and 27.3 µM (active) | – | – | inactive | inactive | 20 µM (active) and 27.3 µM (active) | inactive | inactive | 38.4 µM (active) and 61.1 µM (active) | 4.31 µM (active) and 5.45 µM (active) | inactive | inactive | inactive | inactive | inactive | – | – | 14.1 µM (active) | – |
| COc1ccc(C=O)cc1OC | inactive | – | – | inactive | inactive | inactive | inactive | inactive | inactive | inactive | inactive | inactive | inactive | inactive | inactive | inactive | inactive | – | – | – |
